According to PubChem BioAssay AID1452 (National Center for Advancing Translational Sciences (NCATS), 2008):
Hit rate of the full screen: of about 150,000 compounds, about 190 (0.13%) were called active. Roughly 2% stayed inconclusive and do not appear here. The sample holds actives, similar compounds and a random draw of the others, so the mix is not that of the screen. Calls follow the shape of the dose curve; as a rule, active = well fitted inhibition curve with a large enough effect; inconclusive = small, poorly fitted or top-dose-only effect; inactive = flat fitted curve, though single readings scatter.

Biological target: Polyunsaturated fatty acid lipoxygenase ALOX12 (Homo sapiens) (UniProt P18054)
Sequence (P18054 whole entry, looked up): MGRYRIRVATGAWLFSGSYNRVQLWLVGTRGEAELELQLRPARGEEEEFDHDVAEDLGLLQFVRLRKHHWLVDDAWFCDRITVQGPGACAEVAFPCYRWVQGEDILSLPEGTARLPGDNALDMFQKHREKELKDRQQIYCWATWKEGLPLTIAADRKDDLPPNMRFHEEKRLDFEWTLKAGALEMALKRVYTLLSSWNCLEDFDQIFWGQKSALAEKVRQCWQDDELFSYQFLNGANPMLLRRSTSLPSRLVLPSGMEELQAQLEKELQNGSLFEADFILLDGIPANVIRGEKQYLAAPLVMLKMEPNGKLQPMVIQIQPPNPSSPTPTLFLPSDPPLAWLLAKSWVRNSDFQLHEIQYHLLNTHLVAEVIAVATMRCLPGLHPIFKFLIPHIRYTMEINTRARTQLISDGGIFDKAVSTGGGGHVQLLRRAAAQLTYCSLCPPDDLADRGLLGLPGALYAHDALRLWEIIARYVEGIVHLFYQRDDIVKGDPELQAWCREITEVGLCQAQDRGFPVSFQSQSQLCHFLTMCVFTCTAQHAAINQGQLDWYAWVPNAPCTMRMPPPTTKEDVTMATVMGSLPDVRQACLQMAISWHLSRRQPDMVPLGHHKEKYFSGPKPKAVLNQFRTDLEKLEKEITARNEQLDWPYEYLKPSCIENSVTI
Assay: qHTS Assay for Inhibitors of 12-hLO (12-human lipoxygenase); also: nearly all actives have a fitted effect of over 55% in size
Settings: purified 12-hLO, xylenol orange hydroperoxide absorbance; series mostly up to 57.1 µM
Description: Assay Provider: Holman, T.R., University of California, Santa Cruz Screening Center PI: Austin, C.P. Screening Center: NIH Chemical Genomics Center [NCGC] Human lipoxygenase 12hLO is a member of the closely related lipoxygenase family of enzymes which catalyze the site-specific oxidation of arachidonic acid to various hormone precursor molecules and as such is a candidate for drug development in a variety of disease areas, such as cancer and inflammation. Inhibition of 12hLO activity was screened by utilizing arachidonic acid as a substrate. The extent of hydroperoxide product formation was measured by a secondary chromogenic reaction in which xylenol orange (XO, Sigma-Aldrich, cat. number 39,818-7) reacts with the ferric ions produced from the reaction between the hydroperoxide and ferrous ions. The Fe(III)-XO complex is characterized with red-shifted absorbance at 560 nm. A purified preparation of human 12hLO was supplied by Professor Ted Holman, University of California, Santa Cruz.
Assay Protocol: Buffer: 25 mM Hepes pH 7.0, 0.01% Triton X-100. Reagents/Controls: Buffer in columns 3 and 4 as negative control (no enzyme). Substrate solution: 40 uM arachidonic acid (Sigma-Aldrich, St. Louis, MO) final concentration dispensed throughout the plate. Enzyme: 150 nM 12hLO final concentration in columns 1, 2, 5-48. Column 1 is neutral (100% activity). Column 2 contained pin-transferred titration of NDGA (nordihidroguaiaretic acid, Sigma-Aldrich, N 5023, top concentration 20 mM in DMSO, then 1:3 dilution in duplicate). (Dilution factor: 23 nL into 4 uL.) Chromogenic detection reagent (divalent iron/xylenol orange, Fe-XO): 200 uM xylenol orange plus 300 uM ferrous ammonium sulfate prepared freshly in 50 mM sulfuric acid. Assay Steps: Three uL of enzyme were dispensed to 1536-well Greiner black clear bottom plates. Compounds and controls (23 nL) were transferred via Kalypsys PinTool. The plates were incubated for 15 min at room temperature, and then 1 uL of substrate solution was added to start the reaction. After room temperature incubation for 30 minutes, 4 uL of Fe-XO solution was added to each well and the plates were incubated for 30 min. The absorbance at 405 and 573 nm were measured using ViewLux (Perkin-Elmer) High-throughput CCD imager and absorbance protocol settings. The 573-to-405 absorbance ratio was used to compute reaction progress.
% is scaled to controls: 0 for no effect and ±100 for the full control effect; potency is read from the fitted curve at half-maximal effect.

Activity change, negative = inhibition, inactive:
CCCCCCCC[C@@H](O)/C=C/C=C/C=C\[C@@H](O)CCCC(=O)O
CCOC(=O)c1ccccc1N1C(=O)C2Sc3[nH]c(=O)sc3C(/C=C/c3ccccc3)C2C1=O (centres undefined)
COC(=O)/C(C#N)=C/c1occc1C
Cc1ccc(C)c(NC(=S)NNC(=O)c2csc(C)c2)c1
Cc1nc(-c2ccccc2)cn2c1nc1ccccc12
C[C@H]1Cc2c(COc3ccccc3)nc3c(c2CO1)CN(C(=O)NCc1ccco1)CC3 1.43% [at 11.4 µM]
COc1ccc(-c2c(C)cc3oc(=O)cc(-c4ccccc4)c3c2C)cc1C=O -1.15% [at 0.00818 µM]
CC(=O)c1ccc(NC(=S)NC(=O)CC(C)C)cc1
CCCCC/C=C\C/C=C\CCCCCCCCCC(=O)O
CC(C)(C)OC(=O)NCCCCC1=CC2=CC(=O)C(C)(OC(=O)c3cccs3)C(=O)C2=CO1 (centres undefined)
CCCCC/C=C\CC1OC1CCCCCCCC(=O)O (centres undefined)
CCCCCCCC1=Cc2ccc(F)cc2C(C(C(=O)OC)C(=O)OC)N1C(=O)OC (centres undefined) 0.612% [at 11.4 µM]
Cn1cccc1/C=C1\SC(=S)N(NC(=O)c2ccc(Cl)cc2)C1=O
COc1ccc(-n2c(=S)[nH]c3sc4c(c3c2=O)CCc2ccccc2-4)cc1
O=C(CN1C(=O)c2cccc3cccc(c23)C1=O)N1CCCCC1
Cc1ccc(S(=O)(=O)N2CCC(=O)N([C@H](COCc3ccccc3)Cc3ccccc3)CC2)cc1 0.261% [at 0.00818 µM]
Cc1ccc(NC(=S)NC(=O)/C=C/c2ccc(Cl)cc2)cc1
CC(C)CN(C(=O)CN1CCN(S(=O)(=O)c2ccccc2)CC1)c1c(N)n(CC(C)C)c(=O)[nH]c1=O
COc1cc(NC(=O)Nc2ccc(C)cc2)cc([N+](=O)[O-])c1
CC(=O)NNC1=Nc2ccccc2N(C)C(C)C1 (centres undefined)
N#Cc1ccsc1NC(=O)CN1CCN(S(=O)(=O)c2cc(Cl)ccc2Cl)CC1
CC1=C(/C=C/C(C)=C/C=C/C(C)=C/C=C/C=C(C)/C=C/C=C(C)/C=C/C(=O)[C@]2(C)C[C@@H](O)CC2(C)C)C(C)(C)C[C@H](O)C1 -3.45% [at 0.00818 µM]
CCOC(=O)C1=C(N)N(c2ccc(C)cc2)C2=C(C(=O)CCC2)C1c1cccs1 (centres undefined)
COC(=O)CN1C(=S)N(c2ccccc2)C(=O)C1CC(=O)Nc1ccc(Cl)cc1 (centres undefined)
CC(=O)c1c(C)[nH]c(C(=O)OCC(=O)Nc2cc(S(=O)(=O)N3CCCCC3)ccc2C)c1C
CCOC(=O)N1CCN(C(=O)C2CCN(Cc3ccc(OC)cc3OC)CC2)CC1
NNc1nnc(NN)c2ccccc12 -2.71% [at 0.00818 µM]
COC(=O)CC1c2ccccc2C(Cc2ccc(OC)cc2)=C(C)N1C(=O)OC (centres undefined) 2.48% [at 11.4 µM]
CCS(=O)(=O)Nc1cccc(-c2cc(-c3ccccc3)c3cc(C)ccc3n2)c1
O=C(Cc1ccccc1)NC(=S)Nc1ccc(N2CCCCC2)cc1
COc1ccc(C(=O)Nc2ccc(S(=O)(=O)NC(C)C)cc2)cc1
Cc1ccnc(N2CCC(C(=O)NC3CCCCCC3)CC2)n1
CCOC(=O)c1c(NC(=O)Cn2nc(C(F)(F)F)cc2C)sc2c1CCC2
C[C@@H]1C(c2ccc(F)cc2)=NN(c2ccc(Br)cc2)[C@H]1C(=O)N1CCOC1=O -4.22% [at 0.00818 µM]
Cc1c(/C=N/N2C(=O)C3C4C=CC(C4)C3C2=O)c2ccccc2n1C (centres undefined)
CCCc1cc(-c2n[nH]c(=S)n2Cc2ccccc2)cs1
Brc1ccc(C2=NCCC(c3ccccc3)O2)cc1 (centres undefined) 0.263% [at 0.00818 µM]
CC(C)CCN1C(=O)c2ccc(C(=O)Nc3cccc(S(N)(=O)=O)c3)cc2C1=O
CC(C)(C)C1CCC(=NNC(=O)c2ccc(Br)o2)CC1 (centres undefined)
Cc1ccccc1NC(=S)Nc1cccc([N+](=O)[O-])c1
COc1cc(OC)c2c(c1)OC(=O)CC2c1cc(OC)c(OC)c(OC)c1 (centres undefined) -5.58% [at 0.00818 µM]

Potency, active:
C=CC(=O)c1ccc2ccccc2c1 2.51 µM
Cc1ccc(NC(=S)Nc2ncccc2C)c(C)c1 17.8 µM
COc1ccc(-c2nnc(SC(=O)N3c4ccccc4Sc4ccccc43)o2)cc1 14.1 µM
